# Measured values: publication PMC12864922, “TDP-43 directly inhibits mRNA accumulation in neurites through modulation of mRNA stability”
# The full ranking holds about 9,900 sequences; the median of “r (bound/input frequency ratio)” is about 0.7, and the highest 2% start at about 6.5. This excerpt belongs to a sample that is enriched for the highest values.
# B1: ENSMUSG00000042529.290|Kcnj12 (ssRNA)
# RNA: GGGAGUUCUACAGUCCGACGAUCGCUUCGAUAUCCGCAUGCUAGGCACCUGUCAUUCUUUCUGAGUAGGUGGGCCUGUAUCCAGAGCAGGGUCUAGGGGCUCCUGCUCCCGGCUCAUCUCAGUGGCCUGAAGCAUUCAAAACUCUAGCCAGCCCCAUCCUCCUCCCUGCCAGAAUGGUCCAGUCCCUGGGCCCUGCUGGAGAGCAGCUCAAACUGCCUUUCAUCUCUGCCAAAGGCAGGCAGAUGCUGUAUUUUCAAAUUCUCCUGCCCUCUUUUCCCCUUUUUCCCUGUAUUUAUUUAUUGCCUCUUGCGGUCGCACUAGUGUGGAAUUCUCGGGUGUCAAGG
# B2: ENSMUSG00000042529.418|Kcnj12 (ssRNA)
# RNA: GGGAGUUCUACAGUCCGACGAUCGCUUCGAUAUCCGCAUGCUAGUGUGUGUGUGUGUGUGUGUGUGAACAUGUGUGAGGGUGUGGAGGUCCCAGGGUGUGUGUAUGUGAAUGUCAGUGGCUUGGGUGCUGUGUGGAGAGAGAGAGAGAGAGAGAGAGAGAGAGAGAGAGAGAGAGAGAGAGAGAGCUGCACAGGAUGAAGCAGCUGCCCUGAGCCCAUCUGGUGCUGUGCACCUGGUCCUUGUCCAGCCGAGGGCCUGGGGGCAGAAGAACACACCAUAGGGAGGCCCUUGUAUGGGUGUCUGCUCUUGCGGUCGCACUAGUGUGGAAUUCUCGGGUGUCAAGG
# B3: ENSMUSG00000042529.423|Kcnj12 (ssRNA)
# RNA: GGGAGUUCUACAGUCCGACGAUCGCUUCGAUAUCCGCAUGCUAGUGAGGGUGUGGAGGUCCCAGGGUGUGUGUAUGUGAAUGUCAGUGGCUUGGGUGCUGUGUGGAGAGAGAGAGAGAGAGAGAGAGAGAGAGAGAGAGAGAGAGAGAGAGAGAGCUGCACAGGAUGAAGCAGCUGCCCUGAGCCCAUCUGGUGCUGUGCACCUGGUCCUUGUCCAGCCGAGGGCCUGGGGGCAGAAGAACACACCAUAGGGAGGCCCUUGUAUGGGUGUCUGCCCUAUGUGAGGUCAUAGAAUGUUAAAUCUCUCUUGCGGUCGCACUAGUGUGGAAUUCUCGGGUGUCAAGG
# B4: ENSMUSG00000042529.424|Kcnj12 (ssRNA)
# RNA: GGGAGUUCUACAGUCCGACGAUCGCUUCGAUAUCCGCAUGCUAGUGUGGAGGUCCCAGGGUGUGUGUAUGUGAAUGUCAGUGGCUUGGGUGCUGUGUGGAGAGAGAGAGAGAGAGAGAGAGAGAGAGAGAGAGAGAGAGAGAGAGAGAGCUGCACAGGAUGAAGCAGCUGCCCUGAGCCCAUCUGGUGCUGUGCACCUGGUCCUUGUCCAGCCGAGGGCCUGGGGGCAGAAGAACACACCAUAGGGAGGCCCUUGUAUGGGUGUCUGCCCUAUGUGAGGUCAUAGAAUGUUAAAUCUAUUUUACUCUUGCGGUCGCACUAGUGUGGAAUUCUCGGGUGUCAAGG
# B5: ENSMUSG00000042529.420|Kcnj12 (ssRNA)
# RNA: GGGAGUUCUACAGUCCGACGAUCGCUUCGAUAUCCGCAUGCUAGUGUGUGUGUGAACAUGUGUGAGGGUGUGGAGGUCCCAGGGUGUGUGUAUGUGAAUGUCAGUGGCUUGGGUGCUGUGUGGAGAGAGAGAGAGAGAGAGAGAGAGAGAGAGAGAGAGAGAGAGAGAGAGAGCUGCACAGGAUGAAGCAGCUGCCCUGAGCCCAUCUGGUGCUGUGCACCUGGUCCUUGUCCAGCCGAGGGCCUGGGGGCAGAAGAACACACCAUAGGGAGGCCCUUGUAUGGGUGUCUGCCCUAUGUGAGGCUCUUGCGGUCGCACUAGUGUGGAAUUCUCGGGUGUCAAGG
# B6: ENSMUSG00000042529.419|Kcnj12 (ssRNA)
# RNA: GGGAGUUCUACAGUCCGACGAUCGCUUCGAUAUCCGCAUGCUAGUGUGUGUGUGUGUGUGAACAUGUGUGAGGGUGUGGAGGUCCCAGGGUGUGUGUAUGUGAAUGUCAGUGGCUUGGGUGCUGUGUGGAGAGAGAGAGAGAGAGAGAGAGAGAGAGAGAGAGAGAGAGAGAGAGAGAGCUGCACAGGAUGAAGCAGCUGCCCUGAGCCCAUCUGGUGCUGUGCACCUGGUCCUUGUCCAGCCGAGGGCCUGGGGGCAGAAGAACACACCAUAGGGAGGCCCUUGUAUGGGUGUCUGCCCUAUCUCUUGCGGUCGCACUAGUGUGGAAUUCUCGGGUGUCAAGG
# B7: ENSMUSG00000042529.416|Kcnj12 (ssRNA)
# RNA: GGGAGUUCUACAGUCCGACGAUCGCUUCGAUAUCCGCAUGCUAGUGUGUGUGUGUGUGUGUGUGUGUGUGUGUGUGUGAACAUGUGUGAGGGUGUGGAGGUCCCAGGGUGUGUGUAUGUGAAUGUCAGUGGCUUGGGUGCUGUGUGGAGAGAGAGAGAGAGAGAGAGAGAGAGAGAGAGAGAGAGAGAGAGAGAGAGCUGCACAGGAUGAAGCAGCUGCCCUGAGCCCAUCUGGUGCUGUGCACCUGGUCCUUGUCCAGCCGAGGGCCUGGGGGCAGAAGAACACACCAUAGGGAGGCCCUUGCUCUUGCGGUCGCACUAGUGUGGAAUUCUCGGGUGUCAAGG
# B8: ENSMUSG00000042529.417|Kcnj12 (ssRNA)
# RNA: GGGAGUUCUACAGUCCGACGAUCGCUUCGAUAUCCGCAUGCUAGUGUGUGUGUGUGUGUGUGUGUGUGUGUGAACAUGUGUGAGGGUGUGGAGGUCCCAGGGUGUGUGUAUGUGAAUGUCAGUGGCUUGGGUGCUGUGUGGAGAGAGAGAGAGAGAGAGAGAGAGAGAGAGAGAGAGAGAGAGAGAGAGAGCUGCACAGGAUGAAGCAGCUGCCCUGAGCCCAUCUGGUGCUGUGCACCUGGUCCUUGUCCAGCCGAGGGCCUGGGGGCAGAAGAACACACCAUAGGGAGGCCCUUGUAUGGGCUCUUGCGGUCGCACUAGUGUGGAAUUCUCGGGUGUCAAGG
# B9: ENSMUSG00000042529.422|Kcnj12 (ssRNA)
# RNA: GGGAGUUCUACAGUCCGACGAUCGCUUCGAUAUCCGCAUGCUAACAUGUGUGAGGGUGUGGAGGUCCCAGGGUGUGUGUAUGUGAAUGUCAGUGGCUUGGGUGCUGUGUGGAGAGAGAGAGAGAGAGAGAGAGAGAGAGAGAGAGAGAGAGAGAGAGAGAGCUGCACAGGAUGAAGCAGCUGCCCUGAGCCCAUCUGGUGCUGUGCACCUGGUCCUUGUCCAGCCGAGGGCCUGGGGGCAGAAGAACACACCAUAGGGAGGCCCUUGUAUGGGUGUCUGCCCUAUGUGAGGUCAUAGAAUGUUCUCUUGCGGUCGCACUAGUGUGGAAUUCUCGGGUGUCAAGG
# B10: ENSMUSG00000042529.421|Kcnj12 (ssRNA)
# RNA: GGGAGUUCUACAGUCCGACGAUCGCUUCGAUAUCCGCAUGCUAGUGUGAACAUGUGUGAGGGUGUGGAGGUCCCAGGGUGUGUGUAUGUGAAUGUCAGUGGCUUGGGUGCUGUGUGGAGAGAGAGAGAGAGAGAGAGAGAGAGAGAGAGAGAGAGAGAGAGAGAGAGCUGCACAGGAUGAAGCAGCUGCCCUGAGCCCAUCUGGUGCUGUGCACCUGGUCCUUGUCCAGCCGAGGGCCUGGGGGCAGAAGAACACACCAUAGGGAGGCCCUUGUAUGGGUGUCUGCCCUAUGUGAGGUCAUAGCUCUUGCGGUCGCACUAGUGUGGAAUUCUCGGGUGUCAAGG
# Molecular target: TDP-43 (Homo sapiens, UniProt Q13148 1-414)
# Assay: RNA Bind-n-Seq with designed 260-mer pool; 25 mM Tris-HCl, 150 mM KCl, 3 mM MgCl2, BSA (printed 500 mg/mL), 20 units/mL SUPERase IN; pH not stated; 500 nM RNA pool, 1 h, 4 C; TDP-43 5, 50, 500 nM; high values mean tight binding
# Conditions: protein: recombinant; tags: SBP (GST cleaved off with PreScission; pGEX-GST-SBP)
# Method in brief: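 For each oligo, R gives binding as its mapped-read-normalized abundance after pulldown divided by its abundance in input. Bead-captured SBP-tagged TDP-43 (5, 50 or 500 nM) was incubated with 500 nM of an in vitro-transcribed 260-nt 3′ UTR oligo pool for 1 h at 4 °C in 25 mM Tris-HCl, 150 mM KCl, 3 mM MgCl2, BSA and SUPERase IN on streptavidin beads. Washed, biotin-eluted RNA was reverse transcribed, PCR-amplified and sequenced.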
# TDP-43, sequence (Q13148 whole entry): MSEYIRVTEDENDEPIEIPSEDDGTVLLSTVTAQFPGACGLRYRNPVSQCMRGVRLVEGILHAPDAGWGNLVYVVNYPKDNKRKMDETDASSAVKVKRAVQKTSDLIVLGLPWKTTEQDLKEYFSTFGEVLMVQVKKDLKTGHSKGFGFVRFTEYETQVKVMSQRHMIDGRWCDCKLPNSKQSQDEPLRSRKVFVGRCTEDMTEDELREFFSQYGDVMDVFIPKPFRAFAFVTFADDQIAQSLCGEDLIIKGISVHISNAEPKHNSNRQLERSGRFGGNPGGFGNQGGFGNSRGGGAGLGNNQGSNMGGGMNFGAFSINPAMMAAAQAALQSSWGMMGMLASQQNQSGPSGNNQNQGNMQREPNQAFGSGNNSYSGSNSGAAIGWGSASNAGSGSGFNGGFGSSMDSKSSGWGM
row,Binder,binding signal
1,B1,1.04 R (bound/input frequency ratio)
2,B2,6.38 R (bound/input frequency ratio)
3,B3,7.6 R (bound/input frequency ratio)
4,B4,5.67 R (bound/input frequency ratio)
5,B5,6.59 R (bound/input frequency ratio)
6,B6,6.65 R (bound/input frequency ratio)
7,B7,6.11 R (bound/input frequency ratio)
8,B8,5.22 R (bound/input frequency ratio)
9,B9,6.32 R (bound/input frequency ratio)
10,B10,6.04 R (bound/input frequency ratio)
